{"source": "PubChem BioAssay (NCI)", "note": "About 83,000 compounds went through this panel and 20% of them were active in at least one assay; those are over-represented in the sample as a whole.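 In brief: 96-well plates, 48 h treatment, single concentration, percent growth endpoint.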 Calls of active or inactive are those of the source. The calls were made as follows: active = growth percent below 10; inactive = the rest.", "data": [{"test_system": "RPMI-8226 leukemia", "test": "NCI-60 one-dose screen, 48 h (100 = growth as untreated, 0 = no growth, -100 = all killed)", "conditions": "10 µM unless noted", "values": [{"compound": "Cc1[nH]n(-c2cccc(Cl)c2)c(=O)c1/C=C1\\C=c2ccccc2=CC1=O", "growth": "96.4% (inactive)"}, {"compound": "CC(C)(C)OC(=O)CN1CCc2c(sc3ncnc(N4CCN(c5ccc(F)cc5)CC4)c23)C1", "growth": "57.7% (inactive)"}, {"compound": "Cc1ccc2c(c1)sc1nc(-c3c[nH]c4ccccc34)c(Nc3ccccc3)n12", "growth": "102% (inactive)"}, {"compound": "Cn1c(C#N)ccc1-c1ccc(F)c(NC(=O)c2ccc(F)cc2)c1", "growth": "70.1% (inactive)"}, {"compound": "CCOC(=O)C1=C(CC(O)c2ccc(OC)cc2OC)NC(=O)NC1c1ccccc1", "note": "(configuration not stated)", "growth": "99.2% (inactive)"}, {"compound": "CCSc1ccnc(N)n1", "growth": "114% (inactive)"}, {"compound": "Cc1ccc(S(=O)(=O)c2nc(-c3ccccc3)oc2SCC(N)=O)cc1", "growth": "96.8% (inactive)"}, {"compound": "CN(C)c1ccc(/C=N\\NC(=O)c2ccc3nc(-c4ccc(Cl)cc4)[nH]c3c2)cc1", "growth": "67.4% (inactive)"}, {"compound": "CCOC(=O)C1=C(c2ccccc2)N=C2N(c3ccccc3)N=C(C(C)=O)N2C1c1ccc(F)cc1", "note": "(configuration not stated)", "growth": "89.3% (inactive)"}, {"compound": "CN(C)Cc1ccc(NC(=O)c2cncc(C#Cc3cnc(N)c4ncccc34)c2)cc1C(F)(F)F", "growth": "-40.4% (active)"}, {"compound": "CCN(CC)CCn1c2ccc(OC)cc2c2sc3cc(O)ccc3c(=O)c21", "growth": "21.2% (inactive)"}, {"compound": "Cc1cc(=O)oc2cc(Oc3nc(Br)cn4c(Br)cnc34)ccc12", "growth": "95.5% (inactive)"}, {"compound": "Nc1[nH]nc2nc(-c3ccccc3)n3c4ccccc4nc3c12", "growth": "101% (inactive)"}, {"compound": "O=[N+]([O-])c1ccccc1Sc1ccccc1[N+](=O)[O-]", "growth": "95.4% (inactive)"}, {"compound": "CC1(C)N=C(N)N=C(N)N1c1ccc(S(=O)(=O)Nc2nccs2)cc1", "growth": "108% (inactive)"}, {"compound": "c1ccc(-c2ccc3c(c2)C2(CCNCC2)CN3)cc1", "growth": "97.5% (inactive)"}, {"compound": "CCOC(=O)/C=C1\\S/C(=N\\Nc2cc(=O)[nH]c3ccc(Br)cc23)N(c2ccccc2)C1=O", "growth": "-12.5% (active)"}, {"compound": "COc1ccc(C2CC(n3ccnc3)c3cc(OC)c(OC)c(OC)c32)cc1O", "note": "(configuration not stated)", "growth": "94.6% (inactive)"}, {"compound": "COC(=O)c1c2c(c[n+]([O-])c1C)C(=O)C=C(NCc1ccccc1)C2=O", "growth": "-22.6% (active)"}, {"compound": "COc1ccc2c(c1)c(-c1nc(-c3ccc4ccccc4c3)cs1)cn2C", "growth": "102% (inactive)"}, {"compound": "Cc1ccc2c(c1)nc(C)n2-c1ncnc2c1CC(C)c1cc(O)ccc1N2C", "note": "(configuration not stated)", "growth": "30.3% (inactive)"}, {"compound": "Cc1cc(N2CCN(CC(=O)Nc3ccc4c(ccn4Cc4ccccc4)c3)CC2)nc(N2CCOCC2)n1", "growth": "67% (inactive)"}, {"compound": "COCCn1cc(-c2csc(-c3c[nH]c4ccc(F)cc34)n2)c2cccnc21", "growth": "21.4% (inactive)"}, {"compound": "Cc1ccc(C(=O)c2ccc(CC(=O)N/N=C/c3cccc(O)c3O)n2C)cc1", "growth": "35.1% (inactive)"}, {"compound": "CC[C@@H](C(=O)[C@@H](C)[C@@H](O)[C@H](C)[C@@H]1O[C@@H]([C@@H](CC)C(=O)ONC(=O)c2ccccc2O)CC[C@@H]1C)C1O[C@]2(C=CC(=O)[C@]3(CC[C@@](C)([C@H]4CC[C@](O)(CC)[C@H](C)O4)O3)O2)[C@H](C)C[C@@H]1C", "note": "(some centres not stated)", "growth": "24.6% (inactive)"}, {"compound": "COc1cc(-c2nccc3[nH]c(-c4cccc5[nH]ccc45)nc23)cc(OC)c1OC", "growth": "-43.6% (active)"}, {"compound": "CC(C)Cc1nc(Nc2ccccc2)[nH]c(=O)c1C#N", "growth": "25.1% (inactive)"}]}]}
